Results on 17 molecules are retold here after PubChem BioAssay (Tox21).

Where “and” joins values, the source holds several entries; their conditions need not be identical. Equal entries are not always repeated. Unmarked numbers belong to inactive results. Results filed as inconclusive are left out. Calls of active or inactive are those of the source. Unless noted, calls come from the whole dose curve; as a rule, active = well fitted curve in the direction sought with a large enough effect in the repeat runs; inconclusive = weak or mixed curves; inactive = no such curve, though single readings can be large; an effect the other way counts as inactive or inconclusive.

Test [1] is described as follows: qHTS assay to identify small molecule agonists of the androgen receptor (AR) signaling pathway in the presence of an antagonist - cell viability counter screen (AID 1259379).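 For activity change, negative = cytotoxicity: MDA-kb2 human breast cancer cells carrying an MMTV luciferase reporter; series mostly up to about 92 µM.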 Note: nearly all actives have a fitted effect of over 25% in size. Note: potency is the fitted concentration of half-maximal effect. Put shortly: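 Nilutamide-containing (3.0uM final) MDA-kb2 cultures, 3,000 cells/well, were treated with compounds across 15 concentrations. After 16 hr at 37C with no CO2, cell viability was determined by CellTiter-Fluor fluorescence in the luciferase assay wells.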

The target of test [2] is Androgen receptor (Homo sapiens) (UniProt P10275). As to the kind of experiment: qHTS assay to identify small molecule agonists of the androgen receptor (AR) signaling pathway in the presence of an antagonist (AID 1259381; calls by dose curve; note: nearly all actives have a fitted effect of over 15% in size; note: potency is the fitted concentration of half-maximal effect). The gist of the method: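 Reporter-gene luminescence from MDA-kb2 cells exposed 16hr at 37C (0% CO2) to 15-point compound titrations with 3.0uM final nilutamide as AR antagonist.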
Sequence of Androgen receptor (Homo sapiens) (P10275 whole entry, looked up): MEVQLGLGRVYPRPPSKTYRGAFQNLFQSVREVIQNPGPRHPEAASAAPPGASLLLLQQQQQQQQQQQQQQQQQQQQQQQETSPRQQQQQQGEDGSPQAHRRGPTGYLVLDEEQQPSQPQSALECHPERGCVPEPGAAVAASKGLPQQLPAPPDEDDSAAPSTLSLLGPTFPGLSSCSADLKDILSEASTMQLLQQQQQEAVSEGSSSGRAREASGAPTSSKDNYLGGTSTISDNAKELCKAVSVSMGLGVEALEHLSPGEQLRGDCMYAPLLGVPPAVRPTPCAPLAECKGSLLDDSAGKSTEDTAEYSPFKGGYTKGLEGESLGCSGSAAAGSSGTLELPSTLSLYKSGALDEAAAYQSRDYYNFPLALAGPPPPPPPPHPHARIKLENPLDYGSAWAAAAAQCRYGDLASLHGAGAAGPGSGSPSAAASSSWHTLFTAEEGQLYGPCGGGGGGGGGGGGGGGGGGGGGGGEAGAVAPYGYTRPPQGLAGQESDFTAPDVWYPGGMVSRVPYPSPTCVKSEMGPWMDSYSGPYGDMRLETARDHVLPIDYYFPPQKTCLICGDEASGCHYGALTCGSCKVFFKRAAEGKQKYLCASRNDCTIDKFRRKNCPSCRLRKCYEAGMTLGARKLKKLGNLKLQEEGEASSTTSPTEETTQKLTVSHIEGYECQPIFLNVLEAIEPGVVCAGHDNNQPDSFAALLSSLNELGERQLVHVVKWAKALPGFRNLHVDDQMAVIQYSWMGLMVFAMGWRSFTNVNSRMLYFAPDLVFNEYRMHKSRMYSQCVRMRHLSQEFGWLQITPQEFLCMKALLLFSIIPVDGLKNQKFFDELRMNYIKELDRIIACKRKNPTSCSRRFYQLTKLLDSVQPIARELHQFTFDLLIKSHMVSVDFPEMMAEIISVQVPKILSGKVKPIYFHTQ

Test [3] can be described thus: qHTS assay to identify small molecule antagonists of the estrogen receptor beta (ER-beta) signaling pathway - cell viability counter screen (AID 1259382).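 For activity change, negative = cytotoxicity: HEK293T cells carrying ER-beta-UAS-bla reporter stimulated with estradiol; series mostly up to about 92 µM.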 Note: nearly all actives have a fitted effect of over 55% in size. Note: potency is the fitted concentration of half-maximal effect. The gist of the method:
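Viability is scored by CellTiter-Glo luminescence (30 min, room temperature) in ER-beta-UAS-bla HEK293T wells already read for reporter fluorescence. Compound exposure lasts 16 hr at 37C alongside 1nM 17-beta-estradiol in charcoal-stripped serum medium.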
In general terms: In qHTS, concentration-response curves come from the screen itself.

Test [4] is described as follows: qHTS assay to identify small molecule agonists or antagonists of the thyroid stimulating hormone receptor (TSHR) signaling pathway - wild type cell line counter screen (AID 1259384; calls by dose curve). The gist of the method:
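Wild-type Hek293 cells, 800/well, 18 h at 37C, then compound with Ro20-1724 for 30 min RT. cAMP by HTRF (cAMP-d2/anti-cAMP cryptate), 1 h RT, fluorescence read. 15 concentrations, triplicates.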

The target in test [5] is Thyrotropin receptor (Homo sapiens) (UniProt P16473). Briefly: qHTS assay to identify small molecule antagonists of the thyroid stimulating hormone receptor (TSHR) signaling pathway (AID 1259385; calls by dose curve; note: nearly all actives have a fitted effect of over 20% in size). Put shortly:
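TSHR-HEK293 cells (800/well) plated 18 h, then compounds with Ro20-1724 and TSH at 1.5 ng/mL final, 30 min at room temperature. cAMP quantified by HTRF (cAMP-d2/anti-cAMP-cryptate, 1 h); 15 concentrations in triplicate.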

Test [6] in a line: qHTS assay to identify small molecule agonists of the estrogen receptor alpha (ER-alpha) signaling pathway in the presence of an antagonist - cell viability counter screen (AID 1259386). For activity change, negative = cytotoxicity: series mostly up to about 92 µM.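 Note: cells exposed to compounds for 22 h at 37 °C before the viability read; nearly all actives have a fitted effect of over 30% in size.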 Note: potency is the fitted concentration of half-maximal effect. The gist of the method: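 In this counter screen, compound effects on VM7Luc4E2 viability were tested in the presence of the antagonist ICI-182,780 at 10.0nM final. Compounds were dosed at 15 concentrations, exposure lasted 22hr, and the CellTiter-Fluor signal was read.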

In test [7] the target is Progesterone receptor (Homo sapiens) (UniProt P06401). Briefly: qHTS assay to identify small molecule agonists of the progesterone receptor (PR) signaling pathway (AID 1346784; calls by dose curve; note: nearly all actives have a fitted effect of over 30% in size). The gist of the method: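 Fluorescence from LiveBLAzer B/G FRET substrate cleavage (2 hr, RT) reported PR activation in PR-UAS-bla HEK 293T cells treated 16 hr at 37C/5% CO2 with compounds; medium contained 2% charcoal-stripped FBS.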
Sequence of Progesterone receptor (Homo sapiens) (P06401 whole entry, looked up): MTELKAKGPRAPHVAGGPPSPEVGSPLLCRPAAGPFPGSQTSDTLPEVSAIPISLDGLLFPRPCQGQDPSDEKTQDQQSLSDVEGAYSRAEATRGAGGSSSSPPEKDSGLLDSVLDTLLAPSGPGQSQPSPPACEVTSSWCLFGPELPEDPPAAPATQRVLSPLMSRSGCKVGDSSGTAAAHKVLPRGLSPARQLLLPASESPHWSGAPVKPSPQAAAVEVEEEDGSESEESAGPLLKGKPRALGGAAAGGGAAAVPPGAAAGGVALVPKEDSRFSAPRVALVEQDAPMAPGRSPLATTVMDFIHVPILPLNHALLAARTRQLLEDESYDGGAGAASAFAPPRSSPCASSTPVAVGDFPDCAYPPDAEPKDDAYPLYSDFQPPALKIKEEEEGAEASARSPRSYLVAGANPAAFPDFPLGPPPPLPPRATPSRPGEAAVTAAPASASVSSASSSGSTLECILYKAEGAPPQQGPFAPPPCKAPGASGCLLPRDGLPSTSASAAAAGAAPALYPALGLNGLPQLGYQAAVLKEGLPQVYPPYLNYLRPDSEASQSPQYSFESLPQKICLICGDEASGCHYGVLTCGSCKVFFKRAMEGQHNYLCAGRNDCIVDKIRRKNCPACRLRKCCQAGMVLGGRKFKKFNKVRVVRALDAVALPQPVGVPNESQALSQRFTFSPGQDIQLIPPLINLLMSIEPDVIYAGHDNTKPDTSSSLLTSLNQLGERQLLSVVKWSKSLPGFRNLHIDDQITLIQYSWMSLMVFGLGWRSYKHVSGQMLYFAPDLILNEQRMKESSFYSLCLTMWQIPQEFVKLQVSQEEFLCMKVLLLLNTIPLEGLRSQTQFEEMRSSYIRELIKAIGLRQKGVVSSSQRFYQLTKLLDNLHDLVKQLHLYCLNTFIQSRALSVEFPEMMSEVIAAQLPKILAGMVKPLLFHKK

Test [8] can be described thus: qHTS assay to identify small molecule agonists of the estrogen receptor beta (ER-beta) signaling pathway - cell viability counter screen (AID 1259380). Note: nearly all actives have a fitted effect of over 30% in size. Note: potency is the fitted concentration of half-maximal effect. The gist of the method:
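Steps: plate ER-beta-UAS-bla HEK293T cells, rest 6 hr; add compounds in DMSO; incubate 16 hr at 37C, 5% CO2; add FRET substrate 2 hr; add CellTiter-Glo, wait 30 min at room temperature; read luminescence.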

Test [9] addresses Estrogen receptor (Homo sapiens) (UniProt P03372). As to the kind of experiment: qHTS assay to identify small molecule agonists of the estrogen receptor alpha (ER-alpha) signaling pathway in the presence of an antagonist (AID 1259383; calls by dose curve; note: nearly all actives have a fitted effect of over 15% in size; note: potency is the fitted concentration of half-maximal effect; for activation: top concentration of the series differs between compounds). The gist of the method: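 Readout was ERE-driven luciferase luminescence in VM7Luc4E2 cells, which express full-length ER-alpha endogenously. Compounds were tested at 15 concentrations for 22hr alongside 10.0nM ICI-182,780 (final concentration).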
% is set by controls: 0 for no effect and ±100 for the full control effect.

Sequence of Thyrotropin receptor (Homo sapiens) (P16473 whole entry, looked up): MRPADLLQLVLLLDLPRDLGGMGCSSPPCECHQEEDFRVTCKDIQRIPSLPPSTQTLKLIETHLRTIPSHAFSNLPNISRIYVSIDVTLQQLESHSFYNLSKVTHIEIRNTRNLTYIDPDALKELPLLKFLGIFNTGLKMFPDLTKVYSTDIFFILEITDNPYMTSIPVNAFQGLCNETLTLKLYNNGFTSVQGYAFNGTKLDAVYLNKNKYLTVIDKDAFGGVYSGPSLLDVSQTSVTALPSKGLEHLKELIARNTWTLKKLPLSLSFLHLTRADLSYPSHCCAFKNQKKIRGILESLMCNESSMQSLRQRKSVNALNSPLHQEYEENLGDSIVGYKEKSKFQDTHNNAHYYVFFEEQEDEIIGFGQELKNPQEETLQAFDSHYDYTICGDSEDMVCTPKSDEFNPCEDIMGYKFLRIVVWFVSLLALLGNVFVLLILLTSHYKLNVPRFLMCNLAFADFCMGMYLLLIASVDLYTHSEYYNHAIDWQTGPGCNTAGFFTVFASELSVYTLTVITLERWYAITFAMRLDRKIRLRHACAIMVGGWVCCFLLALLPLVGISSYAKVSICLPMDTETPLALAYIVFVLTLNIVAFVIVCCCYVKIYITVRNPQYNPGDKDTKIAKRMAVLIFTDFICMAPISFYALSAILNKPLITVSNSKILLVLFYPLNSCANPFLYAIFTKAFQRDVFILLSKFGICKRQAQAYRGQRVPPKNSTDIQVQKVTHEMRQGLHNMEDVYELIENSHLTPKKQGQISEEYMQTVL
Sequence of Estrogen receptor (Homo sapiens) (P03372 whole entry, looked up): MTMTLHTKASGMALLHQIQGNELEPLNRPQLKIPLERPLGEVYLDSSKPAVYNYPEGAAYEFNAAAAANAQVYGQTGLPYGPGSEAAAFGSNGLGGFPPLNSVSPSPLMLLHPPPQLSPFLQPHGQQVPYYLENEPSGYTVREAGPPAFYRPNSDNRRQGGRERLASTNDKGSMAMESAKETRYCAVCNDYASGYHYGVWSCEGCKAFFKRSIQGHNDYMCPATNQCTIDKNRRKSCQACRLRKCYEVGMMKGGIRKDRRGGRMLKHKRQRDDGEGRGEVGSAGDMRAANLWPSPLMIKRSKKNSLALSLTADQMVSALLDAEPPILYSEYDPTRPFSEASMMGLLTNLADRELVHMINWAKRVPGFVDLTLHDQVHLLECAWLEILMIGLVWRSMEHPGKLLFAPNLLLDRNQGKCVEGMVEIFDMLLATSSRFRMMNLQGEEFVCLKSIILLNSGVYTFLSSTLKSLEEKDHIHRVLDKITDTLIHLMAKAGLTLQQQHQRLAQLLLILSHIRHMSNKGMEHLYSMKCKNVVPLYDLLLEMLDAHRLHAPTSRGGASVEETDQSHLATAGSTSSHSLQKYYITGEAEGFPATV

As to `Oc1cc2ccccc2cc1O`, the Potency entry in test [1], in test [2], in [3], in [5] and in [6] was “inactive” in each case. Also, the result in [4] and in test [7] was inactive.
Take `CC(C)(c1cc(Br)c(O)c(Br)c1)c1cc(Br)c(O)c(Br)c1`: the Potency result in test [1], in test [5] and in test [6] was “inactive” each time. The Potency in test [8] was 68.3 µM (active) and 68.4 µM (active); in test [3], 68.4 µM (active). Moreover, the molecule was classed as inactive in test [4] and in test [7].
As for `Cc1c(-c2ccc(O)cc2)n(Cc2ccc(OCCN3CCCCCC3)cc2)c2ccc(O)cc12`, the Potency is 29.8 µM (active) in test [1], 29.8 µM (active) in test [8] and 26.6 µM (active) in test [3]. The Potency result in test [6] was “inactive”.
With `NCCCC(O)(P(=O)(O)O)P(=O)(O)O`, the Potency entry in test [1], in [8], in test [3], in test [5] and in [6] was “inactive” each time. Besides, the call in [4] and in [7] was inactive.
Turning to `Cc1cccc(Br)c1`, the Potency entry in test [1], in test [5] and in [6] was “inactive” each time. Also, the Potency in test [8] was 27.4 µM (active). Moreover, the call in test [4] and in test [7] was inactive.
Turning to `COc1cccc(CCc2ccccc2OCC(CN(C)C)OC(=O)CCC(=O)O)c1` (stereo not drawn), the Potency result in [1], in test [5] and in [6] was “inactive” throughout. The values for the Potency in test [8] and in [3] were 23.7 µM (active) and 21.1 µM (active), respectively. In addition, the result in test [4] and in test [7] was inactive.
For the molecule `CCCCCCCOC(=O)c1ccc(O)cc1`, the Potency entry in test [1] and in [6] was “inactive” in each case. The Potency was 30.7 µM (active) and 24.3 µM (active) in [8]; 48.6 µM (active) in [9].
In the case of `O=C(Oc1ccccc1)c1cccc(C(=O)Oc2ccccc2)c1`, the Potency result in [1], in test [3], in test [5] and in [6] was “inactive” throughout. Besides, the Potency in test [2] was 0.644 µM (active). Further, the result in test [4] was inactive.
For the molecule `CC(=O)Nc1ccc(O)cc1`, the Potency result in test [1], in [8], in [3] and in [6] was “inactive” each time.
Turning to `CCN(CC)CCCN(c1ccccc1)C1Cc2ccccc2C1`, the Potency in [1] was 29.8 µM (active); in test [8], 11.9 µM (active). Besides, the Potency entry in test [9], in test [5] and in test [6] was “inactive” in each case. In addition, the result in test [4] and in test [7] was inactive.
As to `CCN1CCN(c2cc(-c3ccc(F)cc3)c3c(n2)CCCCCC3)CC1`, the values for the activity change, negative = cytotoxicity in test [1], in [3] and in test [6] were -1.28% [at 19 µM], -0.898% [at 19 µM] and -2.28% [at 19 µM], respectively. Moreover, the activation in [2] is -0.375% [at 19 µM]; in test [7] it was -3.65% [at 19 µM]. The cAMP activity change in [4] is 2.43% [at 18.9 µM].
Consider `C=CC(C)C#N` (stereo not drawn), for which the Potency result in test [1], in [8], in [3] and in test [6] was “inactive” each time. The result in test [7] was inactive.
With `CC(C)N=C(N)/N=C(\N)Nc1ccc(Cl)cc1`, the Potency entry in test [1], in [9] and in test [6] was “inactive” throughout. Besides, in test [8], the Potency is 23.7 µM (active). The molecule was called inactive in [7].
In the case of `CC1CCCCN1CCCOC(=O)c1ccc(OC2CCCCC2)cc1` (stereo not drawn), the Potency in [1] was 26.6 µM (active). Further, the Potency result in test [2], in test [3] and in [5] was “inactive” each time. Besides, the outcome in test [4] and in test [7] was inactive.
For the molecule `CC(=O)OC(OC(C)=O)c1ccc([N+](=O)[O-])o1`, the results for the Potency in [1], in test [8] and in test [6] were 62.2 µM (active), 62.2 µM (active) and 49.4 µM (active), respectively. Further, in test [4], the molecule was classed as inactive.
Consider `O=C(Nc1ccc(Cl)c(Cl)c1)c1cc(Cl)cc(Cl)c1O`, for which the Potency in [1] is 6.86 µM (active); in [8] it was 21.7 µM (active); in test [3], 19.3 µM (active); in test [6] it was 7.7 µM (active). Moreover, in [7], the call was inactive.
For `CCCN(CCc1cccs1)[C@H]1CCc2c(O)cccc2C1`, the Potency result in test [1], in test [2], in test [3], in test [9], in [5] and in test [6] was “inactive” in each case. Further, the molecule was called inactive in [4] and in test [7].
